From PubChem BioAssay AID1159580 (chemical genetic matrix, 2015)
Screen size: about 5,500 compounds; about 2,000 (36%) were called active. Inconclusive results (about 18%) are left out. Cut-off read from the data, not from the text of the source: active = normalized growth mostly below about 0.91 (no sharp cut-off); inconclusive = no clear call, values can overlap the other calls; inactive = mostly above about 0.92. This is one part of the list.

Assay: chemical genetic growth profiling, strain panel (AID 1159580);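 note: tested at 20 µM; growth read once vehicle control cultures reached saturation at 30 °C; 1 = growth at the plate median or of vehicle wells; lower values mean less growth of the strain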
Details: growth OD
[1] = S. cerevisiae deletion strains, locus YJR075W, strain HOC1, active compounds read low
[2] = S. cerevisiae deletion strains, locus YMR307W, strain GAS1, active compounds read low
[3] = S. cerevisiae deletion strains, locus YDL101C, strain DUN1, active compounds read low
[4] = S. cerevisiae deletion strains, locus YHR030C, strain SLT2, active compounds read low
[5] = S. cerevisiae deletion strains, locus YJL095W, strain BCK1, active compounds read low
[6] = S. cerevisiae deletion strains, locus YOR061W, strain CKA2, active compounds read low

Measured: normalized growth

O=[N+]([O-])c1ccc(CSc2ncnc3c2ncn3[C@@H]2O[C@H](CO)[C@H](O)C2O)cc1 (stereo partly drawn)
inactive: S. cerevisiae deletion strains, locus YAL013W, strain DEP1, active compounds read low 1.01 | S. cerevisiae deletion strains, locus YAL040C, strain CLN3, active compounds read low 1.01 | S. cerevisiae deletion strains, locus YCL061C, strain MRC1 (second series), active compounds read low 1.01 | S. cerevisiae deletion strains, locus YDR363W, strain ESC2, active compounds read low 1.01 | S. cerevisiae deletion strains, locus YER002W, strain NOP16, active compounds read low 0.997 | [1] 1.01 | [2] 0.996 | S. cerevisiae deletion strains, locus YNL175C, strain NOP13, active compounds read low 1.01 | S. cerevisiae deletion strains, locus YNL197C, strain WHI3, active compounds read low 1.01 | S. cerevisiae deletion strains, locus YNL224C, strain SQS1, active compounds read low 1 | S. cerevisiae deletion strains, locus YNL322C, strain KRE1, active compounds read low 1.01 | S. cerevisiae deletion strains, locus YOR083W, strain WHI5 (second series), active compounds read low 0.992 | S. cerevisiae deletion strains, locus YPL055C, strain LGE1, active compounds read low 1.01 | S. cerevisiae deletion strains, locus YPL241C, strain CIN2, active compounds read low 1.01

CC1(C)C(O)CC(O)C2(C)C1CC(=O)C1(C)C2CCC2(C)C(C(=O)O)OC(=O)C3OC321 (stereo not drawn)
inactive: S. cerevisiae deletion strains, locus YBR021W, strain FUR4, active compounds read low 1.01 | S. cerevisiae deletion strains, locus YBR229C, strain ROT2, active compounds read low 1.01 | S. cerevisiae deletion strains, locus YCL029C, strain bik1, active compounds read low 0.996 | S. cerevisiae deletion strains, locus YDL035C, strain GPR1, active compounds read low 1.01 | S. cerevisiae deletion strains, locus YDL074C, strain BRE1, active compounds read low 1 | [3] 1.01 | S. cerevisiae deletion strains, locus YDL185W, strain tfp1, active compounds read low 0.984 | S. cerevisiae deletion strains, locus YDL192W, strain arf1, active compounds read low 1 | S. cerevisiae deletion strains, locus YDR101C, strain arx1, active compounds read low 1 | S. cerevisiae deletion strains, locus YDR150W, strain NUM1, active compounds read low 1.02 | S. cerevisiae deletion strains, locus YDR162C, strain NBP2, active compounds read low 1.03 | S. cerevisiae deletion strains, locus YDR318W, strain mcm21, active compounds read low 1 | S. cerevisiae deletion strains, locus YDR388W, active compounds read low 1 | S. cerevisiae deletion strains, locus YDR502C, strain sam2, active compounds read low 1.02 | S. cerevisiae deletion strains, locus YEL061C, strain CIN8, active compounds read low 1 | S. cerevisiae deletion strains, locus YER110C, active compounds read low 0.995 | S. cerevisiae deletion strains, locus YER155C, strain BEM2, active compounds read low 1.01 | S. cerevisiae deletion strains, locus YER167W, strain BCK2, active compounds read low 1.01 | S. cerevisiae deletion strains, locus YGL078C, strain dbp3, active compounds read low 0.996 | S. cerevisiae deletion strains, locus YGL086W, strain mad1, active compounds read low 1.01 | S. cerevisiae deletion strains, locus YGL248W, strain PDE1, active compounds read low 1.01 | S. cerevisiae deletion strains, locus YGR135W, strain pre9, active compounds read low 1.01 | S. cerevisiae deletion strains, locus YGR229C, strain SMI1, active compounds read low 1.01 | S. cerevisiae deletion strains, locus YGR252W, strain gcn5, active compounds read low 0.974 | [4] 1.01 | S. cerevisiae deletion strains, locus YHR079C, strain IRE1 (second series), active compounds read low 0.994 | S. cerevisiae deletion strains, locus YHR094C, strain hxt1, active compounds read low 1.01 | S. cerevisiae deletion strains, locus YHR129C, strain ARP1, active compounds read low 1.01 | S. cerevisiae deletion strains, locus YHR200W, strain rpn10, active compounds read low 1 | S. cerevisiae deletion strains, locus YIL066C, strain RNR3, active compounds read low 1.02 | S. cerevisiae deletion strains, locus YIL073C, strain SPO22, active compounds read low 1.03 | S. cerevisiae deletion strains, locus YIL125W, strain kgd1, active compounds read low 0.994 | S. cerevisiae deletion strains, locus YIR030C, strain dcg1, active compounds read low 0.999 | [5] 1.02 | S. cerevisiae deletion strains, locus YJL134W, strain LCB3, active compounds read low 1.01 | S. cerevisiae deletion strains, locus YJL168C, strain set2, active compounds read low 0.985 | S. cerevisiae deletion strains, locus YJL187C, strain SWE1 (second series), active compounds read low 1.01 | S. cerevisiae deletion strains, locus YJR043C, strain POL32, active compounds read low 1.02 | [1] 1.01 | S. cerevisiae deletion strains, locus YKL009W, strain mrt4, active compounds read low 0.986 | S. cerevisiae deletion strains, locus YKL068W, active compounds read low 1 | S. cerevisiae deletion strains, locus YKL085W, strain MDH1 (second series), active compounds read low 1 | S. cerevisiae deletion strains, locus YKL085W, strain MDH1, active compounds read low 1 | S. cerevisiae deletion strains, locus YKR001C, strain vps1, active compounds read low 0.99 | S. cerevisiae deletion strains, locus YLR039C, strain RIC1, active compounds read low 1.03 | S. cerevisiae deletion strains, locus YLR058C, strain SHM2, active compounds read low 1.01 | S. cerevisiae deletion strains, locus YLR102C, strain apc9, active compounds read low 0.998 | S. cerevisiae deletion strains, locus YLR262C, strain YPT6, active compounds read low 1 | S. cerevisiae deletion strains, locus YLR268W, strain sec22, active compounds read low 1.01 | S. cerevisiae deletion strains, locus YLR330W, strain CHS5, active compounds read low 1.01 | S. cerevisiae deletion strains, locus YLR342W, strain FKS1 (second series), active compounds read low 1 | S. cerevisiae deletion strains, locus YLR371W, strain rom2, active compounds read low 1.01 | S. cerevisiae deletion strains, locus YLR418C, strain cdc73, active compounds read low 1 | S. cerevisiae deletion strains, locus YML016C, strain PPZ1, active compounds read low 1.01 | S. cerevisiae deletion strains, locus YML032C, strain rad52, active compounds read low 1.01 | S. cerevisiae deletion strains, locus YML124C, strain tub3, active compounds read low 1 | S. cerevisiae deletion strains, locus YMR078C, strain ctf18, active compounds read low 0.984 | S. cerevisiae deletion strains, locus YMR223W, strain ubp8, active compounds read low 1.01 | S. cerevisiae deletion strains, locus YMR263W, strain SAP30, active compounds read low 1.01 | [2] 0.99 | S. cerevisiae deletion strains, locus YNL067W, strain RPL9B, active compounds read low 1.02 | S. cerevisiae deletion strains, locus YNL128W, strain TEP1, active compounds read low 1.02 | S. cerevisiae deletion strains, locus YNL153C, strain GIM3, active compounds read low 1.01 | S. cerevisiae deletion strains, locus YNL233W, strain BNI4, active compounds read low 1 | S. cerevisiae deletion strains, locus YNL250W, strain rad50, active compounds read low 0.999 | S. cerevisiae deletion strains, locus YNL271C, strain bni1, active compounds read low 0.993 | S. cerevisiae deletion strains, locus YNL298W, strain CLA4, active compounds read low 1.01 | S. cerevisiae deletion strains, locus YNL307C, strain MCK1, active compounds read low 1 | S. cerevisiae deletion strains, locus YNR052C, strain pop2, active compounds read low 0.994 | S. cerevisiae deletion strains, locus YOL012C, strain htz1 0.868 | S. cerevisiae deletion strains, locus YOL147C, strain pex11, active compounds read low 0.993 | [6] 1.01 | S. cerevisiae deletion strains, locus YOR069W, strain VPS5, active compounds read low 1.01 | S. cerevisiae deletion strains, locus YOR136W, strain idh2, active compounds read low 0.997 | S. cerevisiae deletion strains, locus YOR144C, strain elg1, active compounds read low 0.992 | S. cerevisiae deletion strains, locus YOR184W, strain ser1, active compounds read low 1.03 | S. cerevisiae deletion strains, locus YOR316C, strain cot1, active compounds read low 0.995 | S. cerevisiae deletion strains, locus YPR119W, strain clb2, active compounds read low 0.989 | S. cerevisiae deletion strains, locus YPR141C, strain kar3, active compounds read low 0.999 | S. cerevisiae deletion strains, locus YPR163C, strain tif3, active compounds read low 1.01 | S. cerevisiae deletion strains, locus YPR167C, strain met16, active compounds read low 0.997 | S. cerevisiae deletion strains, strain wtn01, active compounds read low 0.981 | S. cerevisiae strains, strain wild type, active compounds read low 1.01

CC(C)c1ccc(N2C=Nc3ccc(C(C)C)cc3C2)cc1
inactive: S. cerevisiae deletion strains, locus YAR019C, strain CDC15, active compounds read low 0.998 | S. cerevisiae deletion strains, locus YBL105C, strain PKC1, active compounds read low 0.995 | S. cerevisiae deletion strains, locus YBR135W, strain CKS1, active compounds read low 0.997 | S. cerevisiae deletion strains, locus YBR136W, strain MEC1, active compounds read low 0.995 | S. cerevisiae deletion strains, locus YBR160W, strain CDC28, active compounds read low 1 | S. cerevisiae deletion strains, locus YDL017W, strain CDC7, active compounds read low 1 | S. cerevisiae deletion strains, locus YDL028C, strain MPS1, active compounds read low 1.01 | [3] 1 | S. cerevisiae deletion strains, locus YDL108W, strain KIN28, active compounds read low 0.993 | S. cerevisiae deletion strains, locus YDL132W, strain cdc53, active compounds read low 0.995 | S. cerevisiae deletion strains, locus YDL214C, strain PRR2, active compounds read low 0.971 | S. cerevisiae deletion strains, locus YDR052C, strain DBF4, active compounds read low 1 | S. cerevisiae deletion strains, locus YDR054C, strain cdc34, active compounds read low 0.992 | S. cerevisiae deletion strains, locus YDR226W, strain ADK1, active compounds read low 0.984 | S. cerevisiae deletion strains, locus YDR477W, strain SNF1, active compounds read low 0.97 | S. cerevisiae deletion strains, locus YER123W, strain YCK3, active compounds read low 0.934 | S. cerevisiae deletion strains, locus YER133W, strain GLC7, active compounds read low 0.968 | S. cerevisiae deletion strains, locus YFL009W, strain cdc4, active compounds read low 1 | S. cerevisiae deletion strains, locus YFL029C, strain CAK1, active compounds read low 1 | S. cerevisiae deletion strains, locus YFR003C, strain YPI1, active compounds read low 1 | S. cerevisiae deletion strains, locus YFR019W, strain FAB1, active compounds read low 0.942 | S. cerevisiae deletion strains, locus YFR028C, strain CDC14, active compounds read low 0.987 | S. cerevisiae deletion strains, locus YGR040W, strain KSS1, active compounds read low 0.973 | S. cerevisiae deletion strains, locus YGR052W, strain FMP48, active compounds read low 1.09 | S. cerevisiae deletion strains, locus YGR092W, strain DBF2, active compounds read low 1.01 | [4] 0.898 | S. cerevisiae deletion strains, locus YHR079C, strain IRE1, active compounds read low 0.988 | S. cerevisiae deletion strains, locus YHR082C, strain KSP1, active compounds read low 1.04 | S. cerevisiae deletion strains, locus YHR205W, strain SCH9, active compounds read low 0.975 | S. cerevisiae deletion strains, locus YIL147C, strain SLN1, active compounds read low 1 | [5] 0.953 | S. cerevisiae deletion strains, locus YJL128C, strain PBS2, active compounds read low 0.982 | S. cerevisiae deletion strains, locus YJL157C, strain FAR1, active compounds read low 0.995 | S. cerevisiae deletion strains, locus YJR016C, strain ILV3, active compounds read low 1 | S. cerevisiae deletion strains, locus YJR066W, strain TOR1 (second series), active compounds read low 0.972 | S. cerevisiae deletion strains, locus YJR066W, strain TOR1, active compounds read low 1 | S. cerevisiae deletion strains, locus YKL048C, strain ELM1, active compounds read low 0.995 | S. cerevisiae deletion strains, locus YKL067W, strain YNK1, active compounds read low 0.963 | S. cerevisiae deletion strains, locus YKL101W, strain HSL1, active compounds read low 0.978 | S. cerevisiae deletion strains, locus YKL193C, strain SDS22, active compounds read low 0.997 | S. cerevisiae deletion strains, locus YKL203C, strain TOR2, active compounds read low 1.02 | S. cerevisiae deletion strains, locus YLR113W, strain HOG1, active compounds read low 0.97 | S. cerevisiae deletion strains, locus YLR133W, strain CKI1, active compounds read low 0.98 | S. cerevisiae deletion strains, locus YLR403W, strain SFP1, active compounds read low 0.988 | S. cerevisiae deletion strains, locus YML070W, strain DAK1, active compounds read low 0.96 | S. cerevisiae deletion strains, locus YMR001C, strain CDC5, active compounds read low 1 | S. cerevisiae deletion strains, locus YMR205C, strain PFK2 (second series), active compounds read low 0.972 | S. cerevisiae deletion strains, locus YMR277W, strain FCP1, active compounds read low 0.989 | S. cerevisiae deletion strains, locus YNL006W, strain LST8, active compounds read low 1.01 | S. cerevisiae deletion strains, locus YNL020C, strain ARK1, active compounds read low 0.987 | S. cerevisiae deletion strains, locus YNL161W, strain CBK1, active compounds read low 1 | S. cerevisiae deletion strains, locus YNL183C, strain NPR1, active compounds read low 0.968 | S. cerevisiae deletion strains, locus YNL207W, strain RIO2, active compounds read low 1.01 | S. cerevisiae deletion strains, locus YNL222W, strain SSU72, active compounds read low 1 | S. cerevisiae deletion strains, locus YNL307C, strain MCK1 (second series), active compounds read low 0.957 | S. cerevisiae deletion strains, locus YOL078W, strain AVO1, active compounds read low 1 | S. cerevisiae deletion strains, locus YOL136C, strain PFK27, active compounds read low 0.964 | [6] 0.999 | S. cerevisiae deletion strains, locus YOR119C, strain RIO1, active compounds read low 1.08 | S. cerevisiae deletion strains, locus YOR231W, strain MKK1, active compounds read low 0.99 | S. cerevisiae deletion strains, locus YOR329C, strain SCD5, active compounds read low 0.998 | S. cerevisiae deletion strains, locus YPL031C, strain PHO85, active compounds read low 0.973 | S. cerevisiae deletion strains, locus YPL153C, strain RAD53, active compounds read low 0.983 | S. cerevisiae deletion strains, locus YPL204W, strain HRR25, active compounds read low 0.949 | S. cerevisiae deletion strains, locus YPL209C, strain IPL1, active compounds read low 1 | S. cerevisiae deletion strains, locus YPL256C, strain CLN2, active compounds read low 0.97 | S. cerevisiae deletion strains, locus YPR025C, strain CCL1, active compounds read low 1 | S. cerevisiae deletion strains, locus YPR106W, strain ISR1, active compounds read low 0.998 | S. cerevisiae deletion strains, locus YPR111W, strain DBF20, active compounds read low 0.985 | S. cerevisiae deletion strains, strain NNK1, active compounds read low 1.01 | S. cerevisiae deletion strains, strain TSCII, active compounds read low 1.01
